Bioassay records: PubChem, National Center for Advancing Translational Sciences (NCATS)
CBFb-RUNX1 inh: blocks binding between human CBF-beta and RUNX1. Q01196+Q13951. AlphaScreen CBFb-His/RUNX1-biotin binding, biochemical. Potency, µM (doses to about 59.8 µM), for inactives: at the highest dose activity, negative = inhibition, actives largely listed as inhibitors. 230,000 tested, under 10 active. AID 1477; note: % of control where 0% means no effect
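Bead-based AlphaScreen assay; binding partners His-tagged CBF-beta and biotinylated RUNX1 at 30 nM each. Compound exposure 15 min after a 20-min protein preincubation; bead step 90 min; all steps at room temperature.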
VDR inhibitor: vitamin D3 receptor (human) inhibition; P11473; VDR-SRC2-3 peptide fluorescence polarization, 2 h; Potency, µM, without a hit: max response, negative = inhibition, actives largely listed as inhibitors; hit rate 0.93% among 400,000; note: potency is the fitted concentration of half-maximal effect; % is set by controls: 0 for no effect and ±100 for the full control effect
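After 23 nl compound addition and a short centrifugation, plates sat for 2 hours at ambient temperature; polarization of fluorescence then indicated loss of VDR binding to peptide SRC2-3.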
KCNH2 WT inh: blocks the wildtype human KCNH2 potassium channel; U2OS, BacMam KCNH2, thallium flux FluxOr; active compounds read low; hit rate 0.37% among 340,000; Q12809; AID 720551; activity change, % at 1.84 µM;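 active = maximum activity change below -70%; inconclusive = maximum activity change between -70% and -50%; inactive = maximum activity change above -50%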; note: % is set by controls: 0 for no effect and ±100 for the full control effect
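U2OS cells were transduced with wild-type KCNH2 virus (2.03 x 10^8 / mL) for 4 h at room temperature, then cultured overnight at 37 C. Thallium flux was read with FluxOr dye. Rate constants were normalized to DMSO controls.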
MBNL1 CUG block: inhibitors of human MBNL1 binding to CUG repeat RNA. Q9NR56. TR-FRET MBNL1-His/biotin-(CUG)12 binding, 665/545 ratio. Potency, µM (series often up to 57.5 µM), without a hit: at the top dose activity change, negative = inhibition, hits mostly inhibitors. hit rate 0.036% among 280,000. AID 2675; active = well fitted inhibition curve with a large enough effect in the signal ratio, with a control signal flat, not every such curve was filed as active; inconclusive = small, poorly fitted or top-dose-only effect, or effect the other way, or a change in a side signal; inactive = no such curve, though single readings can be large or run the other way; the % refers to the signal ratio; note: potency is the fitted concentration of half-maximal effect; % is set by controls: 0 for no effect and ±100 for the full control effect
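MBNL1-His + Biotin-(CUG)12, cpd titration 92 nM–58 uM; Tb anti-His Ab 0.055 ng/ul, SA-XL665 5 nM (final); 60 min RT; ratiometric 665/545 nm, Ex 340 nm; normalized to buffer and full-complex controls.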
PLK1 PBD inh: blocks phosphopeptide binding to human PLK1 polo-box domain; Potency, µM, inactives show max response, negative = inhibition, most hits filed as inhibitors; AID 720504; hit rate 2.8% among 360,000; P53350; Plk1 PBD binding of FITC phosphopeptide, fluorescence polarization; note: potency is the fitted concentration of half-maximal effect; series mostly up to about 57 µM; % is set by controls: 0 for no effect and ±100 for the full control effect; nearly all actives have a fitted effect of over 65% in size
KCNH2 3.1 inh: KCNH2 3.1 (human) potassium channel inhibition | activity change, % (tested at about 1.8 µM) | hit rate 0.95% among 340,000 | U2OS KCNH2 3.1, thallium flux FluxOr; active compounds read low | AID 720553;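 active = maximum activity change below -70%; inconclusive = maximum activity change from -70% to -50%; inactive = maximum activity change above -50%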;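 note: thallium influx rate constant from kinetic fluorescence after stimulation buffer; % is set by controls: 0 for no effect and ±100 for the full control effect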
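We transduce U2OS cells with the mutant 3.1 virus, culture them overnight, load FluxOr with Red40 quencher for 45 min, then add stimulation buffer and read kinetically for 2 min to derive a normalized rate constant.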
The depositor's hits bear a star; ? = inconclusive; nt = not tested or not shown; [ ] = remark or other dose. In the library only some 3.8% were active in any assay of this set; here they are far more common. Unless noted, calls come from the whole dose curve; as a rule, active = well fitted curve in the direction sought with a large enough effect; inconclusive = small, poorly fitted or top-dose-only effect, or another doubt; inactive = no such curve, though single readings can be large; an effect the other way counts as inactive or inconclusive.

SMILES | CBFb-RUNX1 inh | VDR inhibitor | KCNH2 WT inh | MBNL1 CUG block | PLK1 PBD inh | KCNH2 3.1 inh
Cc1ccn2c(NCc3ccc4c(c3)OCO4)c(-c3ccc(O)cc3)nc2c1 | -2.2% | -2.6% | -11.7 | 0.0% | -9.0% | -75.1*
Cc1ccccc1NC(=O)c1ccc(F)c(S(=O)(=O)N2CCN(c3ccccc3F)CC2)c1 | nt | -2.9% | nt | nt | nt | nt
CC(CCc1ccccc1)NC(=O)C(=O)NCCO (stereo unspecified) | 1.4% | -1.8% | 8.0 | 2.2% | 3.0% | -77.6*
CC(=O)c1cccc(N2C(=NC(=O)COc3ccccc3)SC3CS(=O)(=O)CC32)c1 (stereo unspecified) | nt | ? | -0.1 | 1.5% | 23.8µM* | -1.6
Cc1ccc(-n2c3nc(=O)[nH]c(=O)c-3cc3cc([N+](=O)[O-])ccc32)cc1 | -3.6% | ? | -8.3 | 30.9% | 16.8µM* | -4.2
CC(C)C(=O)N(c1cc2sc(=O)oc2c2ccccc12)S(=O)(=O)c1cccs1 | ? | 35.5µM* | -0.8 | 1.0% | -22.3% | 3.1
COc1ccccc1CNC(=O)Cn1c(-c2cccs2)cc2cc(F)ccc21 | nt | 8.7% | nt | nt | nt | nt
CCNC(=S)N1CCC(C(=O)c2ccc3c(c2)OCCO3)CC1 | -1.7% | -9.0% | 6.2 | -0.1% | -1.5% | 6.2
c1ccc(CNc2ccnc(-c3ccc4c(c3)OCO4)n2)cc1 | nt | -7.8% | nt | nt | nt | nt
CCc1ccc(CN(Cc2cn[nH]c2-c2ccc(OC)cc2)C(=O)Nc2cc(Cl)ccc2OC)cc1 | nt | 9.1% | nt | nt | nt | nt
O=C(Nc1ccc(S(=O)(=O)Nc2nccs2)cc1)c1cc(-c2ccccc2Cl)nc2ccccc12 | -25.6% | -1.7% | -4.6 | -2.1% | 29.9µM* | -6.5
CCOC(=O)CSC1=C(C#N)C(c2sccc2C)C(C(C)=O)=C(C)N1 (stereo unspecified) | 6.5% | -13.7% | -0.2 | 5.0% | 26.7µM* | -3.7
COc1ccc(-c2nc3ccccc3c(=O)n2NC(=S)N(C)C)cc1 | 9.3% | 35.5µM* | 6.4 | -2.4% | 4.74µM* | -0.4
CCN(CC)C(=S)SCC(=O)c1ccc(F)cc1 | 5.4% | 3.3% | -6.9 | -2.4% | 29.9µM* | -5.0
O=C1N=c2ccccc2=C1c1sc(=S)n(NC(=O)c2cccc(O)c2)c1O | 2.5% | -21.9% | -5.4 | -1.5% | -14.5% | -18.2
CCOCCCN(C)C1CCN(C(=O)c2oc3ccccc3c2NC(=O)c2ccc(F)cc2)CC1 | nt | 8.6% | -81.5* | -7.4% | -9.0% | -92.3*
O=C(COc1ccccc1[N+](=O)[O-])N1CCC(c2nc3ccccc3o2)CC1 | nt | 4.4% | nt | nt | nt | nt
CC(C)OCCCNC(=S)Nc1ccc(S(N)(=O)=O)cc1 | -3.5% | ? | 3.9 | nt | 5.97µM* | -7.6
COc1ccc(NC(=O)Cn2c(=O)oc3cc(S(=O)(=O)NC4CCCC4)ccc32)cc1OC | nt | 2.1% | nt | nt | nt | nt
O=C(NC(NC(=S)Nc1ccc(F)c([N+](=O)[O-])c1)C(Cl)(Cl)Cl)C(c1ccccc1)c1ccccc1 (stereo unspecified) | ? | -0.9% | nt | nt | nt | nt
O=C1NN(c2cccc(Br)c2)C(=O)/C1=C\c1ccccc1 | nt | ? | -9.7 | -8.2% | 1.5µM* | -6.0
CC(C)(C)c1ccc(NC(=O)N2CCN(c3ccc([N+](=O)[O-])cn3)CC2)cc1 | 0.8% | -7.8% | 3.2 | 0.4% | -12.9% | -103.4*
CC(C)C[C@H](NC(=O)[C@H](Cc1ccccc1)NC(=O)[C@H](Cc1ccccc1)NC(=O)[C@@H](N)CO)C(=O)N[C@@H](CCCN=C(N)N)C(=O)N[C@@H](CC(N)=O)C(=O)O | 16.0% | -6.4% | nt | nt | nt | nt
Cn1c(N=Cc2ccc([N+](=O)[O-])cc2)c(N)c(=O)n(C)c1=O | nt | ? | -8.9 | nt | -14.6% | -48.1
O=C(Nc1ccc([N+](=O)[O-])cc1)C(c1ccccc1)c1ccccc1 | nt | nt | 6.6 | nt | 0.0% | -78.8*
SMILES | CBFb-RUNX1 inh | VDR inhibitor | KCNH2 WT inh | MBNL1 CUG block | PLK1 PBD inh | KCNH2 3.1 inh
CCOC(=O)c1c(-c2ccc(OC)cc2)csc1NC(=O)CCN1C(=O)c2ccccc2C1=O | -1.1% | -29.5% | -22.4 | 16.2% | 10.6µM* | -12.7
COc1ccc(N(CC(=O)N/N=C/c2ccc3c(c2)OCO3)S(=O)(=O)c2ccc(NC(C)=O)cc2)cc1 | -7.9% | -25.7% | -2.9 | ? | 26.7µM* | 22.1
CNC(=O)C1CC(=O)N(c2ccc(OCC(=O)Nc3ccc(F)cc3)cc2)C1 (stereo unspecified) | nt | -5.6% | -2.9 | nt | 26.7µM* | 33.8
Cc1ccc(C(c2nnnn2Cc2ccccc2)N2CCN(Cc3ccccc3)CC2)cc1 (stereo unspecified) | 3.3% | 5.6% | -77.4* | 4.4% | -17.6% | ?
CN(c1nnc(NC(=O)Nc2ccccc2C(F)(F)F)s1)C1CCCCC1 | nt | 5.4% | nt | nt | nt | nt
CCn1c(C(=O)NCc2ccccc2)cc2sc(Cl)cc21 | nt | 7.0% | nt | nt | nt | nt
Cc1cccc(CS(=O)(=O)c2ncc(Cl)c(C(=O)NCc3ccc4c(c3)OCO4)n2)c1 | nt | ? | -15.2 | -5.8% | ? | -0.8
Cc1noc(C)c1S(=O)(=O)NCCc1csc2nc(-c3ccc(Cl)cc3)nn12 | nt | 8.9% | nt | nt | nt | nt
COc1ccc(CCNC(=O)Cc2c(C)c3cc4c(C(C)(C)C)coc4c(C)c3oc2=O)cc1OC | nt | -1.3% | nt | nt | nt | nt
Cc1c2ccccc2nc2c(F)c(NCCO)c(F)c(F)c12 | -0.3% | ? | -1.5 | 20.2% | 6.7µM* | 27.6
CC1CCC(CN2C(Nc3ccccc3)=NC[C@@H]2Cc2ccccc2)CC1 (stereo partly specified) | nt | -1.8% | 8.4 | nt | -8.7% | -91.0*
COc1ccc(CNc2ncnc3ccc(-c4ccoc4)cc23)c(OC)c1 | nt | 39.8µM* | nt | nt | nt | nt
O=c1c(-c2ccccc2)coc2cc(O)cc(O)c12 | ? | 28.2µM* | nt | nt | nt | nt
COc1ccc(Sc2ccc(/C=C3\C(=O)NN(c4ccccc4)C3=O)o2)cc1 | ? | ? | 0.3 | 18.9% | 5.97µM* | -2.8
CCCCCC(O)/C=C/C=O (stereo unspecified) | 1.0% | ? | nt | nt | nt | nt
CCOc1ccc(-n2c(=O)c3c(C)c(C)sc3n(CC(=O)c3ccccc3)c2=O)cc1 | nt | 9.2% | nt | nt | nt | nt
CCOC(=O)c1c(C)[nH]c(C)c1S(=O)(=O)NCC(=O)NCc1ccccc1C | nt | 10.2% | nt | nt | nt | nt
CC(C)Oc1ccc(C(=O)Nc2cccc(S(=O)(=O)N3CCCC3)c2)cc1 | nt | -2.7% | 14.6 | nt | -6.8% | -125.3*
CSc1nnc2c3ccccc3c3ccccc3c2n1 | -2.1% | ? | 3.3 | ? | 21.2µM* | 5.6
Cc1c(Br)c([N+](=O)[O-])nn1CC(=O)N1CCc2ccccc21 | 8.8% | 3.9% | -3.5 | -0.9% | 2.2% | 19.2
CN(C)C(=O)Nc1ccccc1CC[N+](=O)[O-] | -2.7% | 2.0% | -1.4 | -2.2% | -10.7% | -18.9
COC(=O)C1=C(C(=O)OC)[C@@H]2Nc3ccccc3[C@@]23C[C@@H](C(=O)OC)N(S(=O)(=O)c2ccc4c(c2)OCCN4C)C3=N1 | -10.6%[13.1 µM] | nt | nt | nt | nt | nt
